Assay outcomes: PubChem BioAssay, National Center for Advancing Translational Sciences (NCATS)
S2 tox: viability counter-screen for ATXN expression inhibitors; S2 cells (HEK-293 line with an ATXN2-luciferase reporter) viability, CellTiter-Fluor protease fluorescence, 24 h; AID 651635; 400,000 tested, 0.49% active; Potency, µM (titrated, usually from 56.7 µM), hits mostly cytotoxic; further: nearly all actives have a fitted effect of over 40% in size
KB-V1 cytotox: KB-V1 MDR subline cytotoxicity; KB-V1 MDR cells viability, CellTiter-Glo, 72 h; Potency, µM (series often up to 46.1 µM), actives largely listed as cytotoxic; 400,000 tested, 3.4% active; further: on the % scale 0 is the no-effect control and ±100 the full control effect; nearly all actives have a fitted effect of over 60% in size
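KB-V1, DMEM (no phenol red) + 10% FBS; cpd pin-transferred, titration series; 72 h, 37 degrees C; CellTiter-Glo, luminescence. Data normalized, curve-fit.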
HT1080NT lethal: kills 2HG-producing HT-1080-NT fibrosarcoma cells; HT-1080-NT fibrosarcoma viability, CellTiter-Glo ATP luminescence, 48 h; Potency, µM (highest dose often 46.1 µM), inactives show top-dose activity, negative = less viability, hits mostly cytotoxic; 360,000 tested, 1.6% active;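 further: NT is the 2HG producing partner of a matched IDH1 knockdown line; 0% = DMSO-treated cells and -100% = media-only wells without cells; nearly all actives have a fitted effect of over 55% in size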
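Compounds were tested in concentration-response format on HT-1080-NT cells for 48 hours at 37 degrees C. Cell viability came from CellTiter-Glo luminescence; curves were classified by r2, response magnitude and activity.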
KB-3-1 cytotox: KB-3-1 parental cell cytotoxicity; KB-3-1 viability, CellTiter-Glo ATP luminescence, 72 h; Potency, µM (titrated, usually from 46.1 µM), usual class: cytotoxic; 400,000 tested, 1.4% active; AID 1347075; further: on the % scale 0 is the no-effect control and ±100 the full control effect; nearly all actives have a fitted effect of over 60% in size
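Multi-concentration cytotoxicity screen in KB-3-1 cells grown in DMEM lacking phenol red with 10% FBS. After 72 h at 37 °C with compound, ATP-dependent luminescence was recorded.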
ATXN2 expr inh: ATXN2 expression inhibition; HEK-293 ATXN2-luciferase reporter, luminescence, 24 h; Potency, µM (series often up to 57 µM), inactives show at the highest dose activity change, negative = inhibition, most hits filed as inhibitors; 360,000 tested, 0.72% active; AID 1745845; further: on the % scale 0 is the no-effect control and ±100 the full control effect; nearly all actives have a fitted effect of over 55% in size
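qHTS (up to 57 uM final) was run with 24 h compound exposure of reporter cells at 37 °C. Each well was multiplexed: SteadyGlo luminescence measured ATXN2-luciferase expression after a fluorogenic Gly-Phe-AFC viability readout (25 uM final).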
HT1080 IDH1KD tx: kills HT-1080 cells with IDH1 knockdown; HT-1080 IDH1 knockdown viability, ATP luminescence, 48 h; Potency, µM (titrated, usually from 46.1 µM), inactives show at the top dose activity, negative = toxicity, hits mostly cytotoxic; 360,000 tested, 2% active; AID 686971;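 further: 0% = DMSO wells and -100% = cell-free medium wells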
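IDH1KD HT-1080 cells, 750/well, RPMI + 5% FBS; compound pinned after 2 h settling; 48 h, 37 °C; CellTiter-Glo luminescence; % activity normalised to DMSO and no-cell wells; curves fitted, classed by r2 and efficacy.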
Starred values were filed as active, the others as inactive; i = inactive; ? = inconclusive; . = no result shown. Sampled rows, rich in hits. Any-hit rate of the full collection: about 6.2%. The call rests on the fitted dose curve; in most records, active means well fitted curve in the direction sought with a large enough effect; inconclusive means small, poorly fitted or top-dose-only effect, or another doubt; inactive means no such curve, though single readings can be large; an effect the other way counts as inactive or inconclusive. Potency means the concentration at half of the fitted maximal effect.

SMILES	S2 tox	KB-V1 cytotox	HT1080NT lethal	KB-3-1 cytotox	ATXN2 expr inh	HT1080 IDH1KD tx
O=C(NCCC1CCCCN1S(=O)(=O)c1ccc(F)cc1)C(=O)NCCN1CCOCC1 (centres undefined)	?	i	10%	i	-4%	13%
Cc1ccc(-c2ccc(CCC(=O)O)n2-c2ccc(C(C)C)cc2)cc1	i	i	.	i	10%	.
CC1C(=O)C(C)C(c2ccc(Br)cc2)NC1c1ccc(Br)cc1 (centres undefined)	?	i	0%	i	.	-11%
COc1ccc(OCC(O)Cn2c(Nc3cccc(C)c3)nc3c2c(=O)n(C)c(=O)n3C)cc1 (centres undefined)	i	i	5%	i	-18%	7%
Cc1ccc(-c2cc(NC(=O)C(C)Oc3ccccc3F)on2)cc1 (centres undefined)	i	i	.	i	16%	.
CCCCCc1ccc(OCCOCCn2c[n+](C)c3ccccc32)c(CCCCC)c1	18µM*	i	?	18µM*	.	?
COc1ccccc1N1CCN(CC(=O)Nc2cc(C)nn2-c2nc(C)cc(C)n2)CC1	i	i	?	4.6µM*	-3%	?
CCN(CC)c1ccc(C(=C2C=CC(=[N+](CC)CC)C=C2)c2ccc(N(CC)CC)cc2)cc1	.	?	7.3µM*	?	?	5.2µM*
CC1(C(=O)NCc2ccccc2)Cc2c(-c3cccc(C(F)(F)F)c3)ccnc2O1 (centres undefined)	i	6.5µM*	?	16µM*	-12%	3.7µM*
COc1ccc(N=C2SCC(c3ccc([N+](=O)[O-])cc3)=NN2CCO)cc1	i	?	?	i	-29%	?
CCOC(=O)c1[nH]c(C)c(C(=O)Nc2cc(OC)ccc2OC)c1C	i	0.5µM*	0.63µM*	1.3µM*	7%	0.56µM*
Cc1nn(C(C)C)c(C)c1CN1CCC(C(=O)Nc2cccc(-c3cccc(F)c3)c2)CC1	i	?	15µM*	?	-36%	21µM*
Cn1c(=O)c(C(=O)Nc2ccccc2S(N)(=O)=O)c(O)c2ccccc21	i	?	-19%	i	39%	-25%
O=S(=O)(NOCc1ccc(Cl)cc1)c1ccc(Cl)cc1	i	i	-6%	i	-11%	-3%
CCOc1cccc(-c2nn3c(-c4ccco4)nnc3s2)c1	i	9.2µM*	9%	?	17%	12%
COc1cc(SC)ccc1C(=O)N1CCN(c2ccccc2OC)CC1	i	16µM*	9.2µM*	6.5µM*	-28%	8.2µM*
ClC(Cl)(c1nnnn1-c1ccccc1)c1nnnn1-c1ccccc1	?	i	?	i	?	6.5µM*
CN(CCN(C)c1nc(-c2cccs2)nc2ccccc12)C(=O)OC(C)(C)C	.	.	-21%	.	.	-25%
Oc1ccc(Br)cc1-c1n[nH]c(=S)n1Cc1ccccc1	i	i	-1%	i	-9%	-9%
O=C(COc1ccc(S(=O)(=O)NC2CCCCC2)cc1Cl)N1CCN(c2ccccc2)CC1	?	5.8µM*	-13%	i	-35%	?
COc1cc(/C=C(/C#N)c2ccccc2)ccc1Oc1ccc([N+](=O)[O-])cn1	i	18µM*	?	i	-21%	-8%
COc1ccc(NC(=O)CC2C(=O)N(c3ccc(OC)cc3)C(=O)N2CCC2=CCCCC2)cc1 (centres undefined)	i	i	.	i	11%	.
CCOc1ccc(-n2nc3ccc(NC(=O)Cc4ccccc4)cc3n2)cc1	14µM*	?	.	i	?	.
Cc1ccc(S(=O)(=O)Nc2ccc(NC(=O)Nc3ccc(F)cc3F)cc2)cc1	i	23µM*	0%	?	5%	-12%
Cc1cccc2nc(-c3ccccn3)c(Nc3ccccc3)n12	?	6.5µM*	.	i	?	.
SMILES	S2 tox	KB-V1 cytotox	HT1080NT lethal	KB-3-1 cytotox	ATXN2 expr inh	HT1080 IDH1KD tx
N#CC1=C2SCN(Cc3ccccc3)CN2C(=O)CC1c1ccccc1F (centres undefined)	i	i	-3%	i	-6%	-1%
CCc1nc2ccccc2c(=O)n1NC(=O)c1c(O)c2ccccc2n(CC)c1=O	i	8.2µM*	-10%	?	-24%	2%
COc1ccccc1NC(=O)CN1CCN(Cc2ccccc2)CC1	i	10µM*	9%	i	-10%	1%
COC(=O)C1CCN(C(=O)c2ccc(Cl)c(S(=O)(=O)NCc3cccnc3)c2)CC1	i	i	3%	i	5%	2%
Cc1ccc(C)c(CN2CCC(CNC(=O)Nc3ccc(F)c(Cl)c3)CC2)c1	i	i	26µM*	?	?	18µM*
Cn1cnc([N+](=O)[O-])c1Sc1nc(N)nc2c1ncn2C1OC(CO)C(O)C1O (centres undefined)	?	1.2µM*	1.3µM*	?	-33%	1.3µM*
COc1ccccc1NC(=O)COC(=O)c1ccccc1OCC(=O)Nc1ccc(SC(F)F)cc1	?	13µM*	19%	i	-6%	?
Cc1ccc(-c2cc(C(=O)N3N=C(C(F)F)CC3(O)C(F)F)c3ccccc3n2)cc1C (centres undefined)	18µM*	?	?	i	?	?
COc1ccc(C(=O)c2ccc(OC)cc2OC)cc1	i	?	23µM*	15µM*	36%	12µM*
O=C(NCCc1ccccc1)c1c2c(nc3ccccc13)C(=O)N(C1CCCCC1)C2	.	i	.	i	.	.
Cc1cccc(CN2CCC(CNC(=O)c3c(C)oc4ncnc(N5CCCCC5)c34)CC2)c1	i	i	.	i	-5%	.
